# Hits are enriched below; roughly 1.6% of the tested compounds scored in any of these assays.
# Efflux pump inh – inhibitors of Candida efflux pumps in yeast, primary screen, S. cerevisiae, Nile Red, multiplex; 330,000 tested, 0.44% active; S. cerevisiae Candida pump triplex; AID 485275, 2010; inhibition, % at 10 µM;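 active = plate passing quality check with inhibition over a set limit, or well fluorescence over plate mean plus 4 SD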;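 note: Nile Red retained in pooled yeast measured as flow cytometry median fluorescence; higher means more Nile Red kept so more efflux inhibition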
# ATG4B inh – ATG4B protease inhibitors, primary screen, biochemical, fluorescence, uHTS; Cysteine protease ATG4B (Homo sapiens), Q9Y4P1; ATG4B cleavage of LC3-PLA2, NBD-HPC fluorescence, 1 h; inhibition, % at 8.33 µM; 340,000 tested, 0.51% active; AID 504462, 2011; in the data active = inhibition above about 40%
# Target sequence (Q9Y4P1 whole entry, looked up): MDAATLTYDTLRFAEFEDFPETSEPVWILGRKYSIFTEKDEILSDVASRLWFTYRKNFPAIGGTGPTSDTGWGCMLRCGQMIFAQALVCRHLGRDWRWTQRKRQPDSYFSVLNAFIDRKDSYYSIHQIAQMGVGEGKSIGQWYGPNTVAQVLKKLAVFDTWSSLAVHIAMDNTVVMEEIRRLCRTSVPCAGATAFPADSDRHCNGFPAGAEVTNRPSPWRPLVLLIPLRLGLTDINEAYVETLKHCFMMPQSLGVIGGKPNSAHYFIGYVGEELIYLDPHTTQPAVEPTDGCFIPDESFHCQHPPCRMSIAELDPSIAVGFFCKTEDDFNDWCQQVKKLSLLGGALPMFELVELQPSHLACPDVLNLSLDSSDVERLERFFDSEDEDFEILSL
# Yeast superoxide – reduction of superoxide in aged yeast, primary screen, HTS; S. cerevisiae aged cells, superoxide DHE fluorescence; stronger effect = lower value; superoxide response (% of plate mean), % at 10 µM; 330,000 tested, 0.18% active; AID 2690, 2010;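 active = superoxide response under a set limit, about three screen SD below normal, cut at about 65% in these data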;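 note: yeast aged for seven days with compound at 30 °C before DHE staining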
# GRK2 aptamer HTS – compounds blocking aptamer binding on GRK2 – biochemical, human GRK2, bead flow cytometry, HTS, primary screen | 330,000 tested, 0.59% active | FAM-aptamer displacement from GRK2 | inhibition of aptamer binding, % at 10 µM | Beta-adrenergic receptor kinase 1 (Homo sapiens), P25098;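 active = inhibition of aptamer binding above 40%, roughly 3 SD of noise, on plates passing a quality check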;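 note: median bead fluorescence of bound FAM aptamer so fluorescent compounds give negative values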
# ATG4B confirm – ATG4B protease inhibitors, retest, confirmation, biochemical, fluorescence, single concentration; shares compounds with ATG4B inh; ATG4B protease fluorescent substrate cleavage assay; inhibition, % at 8.33 µM; 320 tested, 92% active; in the data active = inhibition above about 39%
# PLA2 ctr – PLA2 enzyme inhibition, counter-screen for ATG4B inhibitor project, biochemical, single concentration, uHTS hits. inhibition, % at 8.33 µM. purified PLA2, NBD-C6-HPC fluorescence, 45 min. shares compounds with ATG4B inh. 1,600 tested, 66% active; in the data active = inhibition above about 50%
# Target sequence (P04054 whole entry, looked up): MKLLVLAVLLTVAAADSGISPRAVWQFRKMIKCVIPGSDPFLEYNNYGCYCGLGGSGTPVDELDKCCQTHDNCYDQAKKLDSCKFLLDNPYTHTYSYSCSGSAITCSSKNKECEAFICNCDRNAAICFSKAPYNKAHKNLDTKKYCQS
# A number is an active result; – = inactive; · = not tested or not shown.
SMILES,Efflux pump inh,ATG4B inh,Yeast superoxide,GRK2 aptamer HTS,PLA2 ctr,others
COc1ccccc1CNC(=O)CN(C)CC(=O)Nc1ccc(F)c(F)c1F,–,–,–,–,·,
O=C(NCc1ccc(Cl)cc1Cl)C1CCN(S(=O)(=O)c2ccc3c(c2)OCCCO3)CC1,–,42,–,–,55,
Cc1ccc(-c2nc3ccccc3[nH]2)cc1NC(=S)NC(=O)c1ccccc1Br,–,41,–,–,61,
O=c1cc(-c2ccccc2Cl)oc2c(NS(=O)(=O)c3cccs3)ccc(O)c12,–,57,–,–,74,
Cn1cccc1-c1nc2ccccc2n1Cc1ccccc1,–,43,–,–,56,
O=C(/C=C/c1ccccc1)NC(NC(=S)Nc1cc(Cl)ccc1Cl)C(Cl)(Cl)Cl (configuration not stated),–,41.7,–,–,–,
CCn1c(O)c(/C=C2\C=Nc3ccccc32)sc1=Nc1ccccc1,–,43,–,–,–,
COc1cccc(CNC(=O)c2cccc(NC(=O)C3=C(C)OCCS3)c2)c1,–,–,–,–,·,
CCOc1ccc(-n2c(SCc3ccc(C(=O)OC)o3)nc3c(c2=O)SCC3)cc1,–,60,–,–,77,
CON(C)C(=O)CC(CN(Cc1ccccc1)C(=O)OC(C)(C)C)c1ccc(Cl)cc1 (configuration not stated),–,53,–,–,79,
COc1ccc(-n2c(C)cc(C(=O)CN3CCCCC3)c2C)cc1,–,–,–,–,·,
O=C(CN1C(=O)c2ccccc2S1(=O)=O)NCc1c(F)cccc1F,–,–,–,–,·,
NC(=O)C1CCN(C2=C(NS(=O)(=O)c3ccccc3)C(=O)c3ccccc3C2=O)CC1,–,–,–,–,·,
CC(=O)Nc1ccc(S(=O)(=O)Nc2nc3ccccc3nc2Nc2ccc3ccccc3c2)cc1,–,48.1,–,–,57.9,
CC(C)(C)c1nc(SCC(=O)N2CCCC2)c2ccccc2n1,–,–,–,–,·,
Cc1cc(C2(c3ccc(O)c(C)c3)OC(=O)c3ccccc32)ccc1O,–,–,–,–,·,
C/C(CC(=O)Nc1ccc2c(c1)OCCO2)=N\NC(=O)COc1ccc(Cl)c(C)c1,–,–,–,–,·,
O=C1NC(=O)/C(=C\c2ccccc2Oc2ccc(F)c(F)c2)S1,–,57,–,–,–,
O=C(N[C@H](Cc1ccc(Cl)cc1)C(=O)O)OCC1c2ccccc2-c2ccccc21,–,78.5,–,–,86.3,
CC(C)c1ccc(NC2CCCN(C(=O)c3cc(C(C)C)[nH]n3)C2)cc1 (configuration not stated),·,43.4,·,·,–,ATG4B confirm=74.2
S=C(NCCc1ccc(Cl)cc1)NCc1ccccc1,–,64,–,–,73,
CCN(c1ccc(OC)cc1)S(=O)(=O)N1CCCC(C(=O)NCc2ccccc2Br)C1 (configuration not stated),–,57.4,–,–,57.9,
O=C(/C=C/c1ccc([N+](=O)[O-])cc1)OCC(=O)N1c2ccccc2Sc2ccccc21,–,–,–,–,·,
COc1ccc(OC)c(/C=C2\SC(=S)N(NS(=O)(=O)c3ccccc3)C2=O)c1,–,–,–,–,·,
Nc1c(S(=O)(=O)O)cc(NC(=O)c2ccccc2)c2c1C(=O)c1ccccc1C2=O,–,76,–,–,68,
SMILES,Efflux pump inh,ATG4B inh,Yeast superoxide,GRK2 aptamer HTS,PLA2 ctr,others
Oc1ccccc1C1SC(c2ccccc2O)SC(c2ccccc2O)S1 (configuration not stated),·,63,·,·,–,
Fc1ccc(C(c2nnnn2C2CCCC2)N(Cc2ccco2)CC2CCCO2)cc1 (configuration not stated),–,–,–,–,·,
O=C(O)CC/C(=C\c1ccc(Cl)c([N+](=O)[O-])c1)c1nc2ccccc2s1,–,49,–,–,–,ATG4B confirm=64
O=C(NC12CC3CC(CC(C3)C1)C2)c1ccc([N+](=O)[O-])o1,–,–,–,–,·,
CC(C)c1ccc(NC(=O)NCc2ccc(F)cc2)cc1,–,60.8,–,–,67.2,
COc1ccc(S(=O)(=O)N2CCCCC2)cc1NC(=O)c1ccc(C)cc1,–,–,–,–,·,
Cc1ccc(C(=O)NC(=S)Nc2ccccc2N2CCCC2)cc1[N+](=O)[O-],–,42,–,–,–,
CN(C)c1ccc(/C=C/c2cc[n+]([O-])cc2)cc1,–,·,–,–,·,
CC(=O)N1CCN(S(=O)(=O)c2cccc(C(=O)OCc3ccc(C(C)(C)C)cc3)c2)CC1,·,–,·,·,·,
Cc1c(Cl)cccc1NC(=S)N1CCCN(Cc2ccc(F)cc2)C1,–,52,–,–,55,
COc1cc(OC)cc(C(=O)NCCC(=O)NCCc2ccc(OC)c(OC)c2)c1,–,–,–,–,·,
COc1cc(CCc2ccccc2)c(C(=O)O)c(O)c1CC=C(C)C,·,75.3,·,·,86.5,
O=c1cc(-c2ccccc2Cl)oc2c(NS(=O)(=O)c3ccccc3OC(F)(F)F)ccc(O)c12,–,43,–,–,78,
O=C(NCCNC(=O)c1ccc(Br)o1)c1cccnc1,–,–,–,–,·,
O=C(COC(=O)C12CC3CC(CC(C3)C1)C2)Nc1ccccc1F,–,–,–,–,·,
COc1ccc(/C=C/CN2CCC(n3nccc3NC(=O)C3CCCC3)CC2)cc1,–,–,–,–,·,
Cc1sc2nc(C3CC3)nc(SCC(=O)N3CC(=O)Nc4ccccc43)c2c1C,–,68.8,–,–,76.6,
O=C(c1ccco1)N1N=C(c2cccs2)CC1c1ccc(F)cc1 (configuration not stated),–,–,–,–,·,
CCOc1ccc2nc(NC3=NC(C)(C)C=C(C)N3)nc(C)c2c1,–,–,–,–,·,
CCn1cc(C(=O)OCC(=O)N(C)Cc2ccccc2)c(=O)c2ccc(C)nc21,–,–,–,–,·,
CCCCCCCCCCOC(=O)C[N+](C)(C)C/C=C(/C)Cl,–,–,–,–,·,
O=C(O)COc1ccccc1C=NNc1ccc([N+](=O)[O-])cc1S(=O)(=O)Nc1ccc(Cl)cc1,–,44,–,–,–,ATG4B confirm=64
COc1ccc(-c2cc(C(=O)Nc3cccc(Cl)c3)no2)cc1,–,–,–,–,·,
CCN1C(Nc2ccccc2)=NC[C@@H]1CC(C)C,–,–,–,–,·,
Cc1ccc(NC2CCCN(C(=O)CCN3CCOCC3)C2)cc1C (configuration not stated),–,–,–,–,·,
O=c1cc(-c2ccc(O)c(-c3c(O)cc(O)c4c(=O)cc(-c5ccc(O)cc5)oc34)c2)oc2cc(O)cc(O)c12,–,82,–,–,76,

# Assay outcomes (PubChem BioAssay)
